LGR2 inh: inhibitors of bursicon-induced Drosophila LGR2 receptor cAMP signaling | HEK293 LGR2, CRE-luciferase, bursicon-stimulated, 4 h | hit rate 0.35% among 380,000 | inhibition, % at 9.99 µM;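 active = drop in luminescence signal, shown as inhibition above about 50% in the replicate tests, limit read from the data, passing the limit was not always enough; inconclusive = probably only some replicates passing the limit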;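 note: agonist challenge used bursicon conditioned medium at about half maximal strength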
TROY NFkB inh: inhibitors of TROY-dependent NF-kB signaling; Q293 LMP1-TROYcd NF-kB luciferase reporter, 4 h; inhibition, % at 10 µM; hit rate 0.98% among 360,000; AID 1347056;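 active = compounds whose plate-normalised and pattern-corrected inhibition of the luciferase reporter signal at the single screening dose is 50% or more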
EWS-Fli inh: EWS/Fli transcriptional activity inhibition; AID 651661; hit rate 0.67% among 350,000; inhibition, % at 12.6 µM; A673 NR0B1-luciferase reporter, viability-normalised;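 active = mean inhibition of at least 50% after viability correction, with every replicate also passing that limit; inconclusive = mean reaches 50% but only one of two replicates passes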;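 note: firefly luciferase signal divided by Alamar Blue viability fluorescence both relative to DMSO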
TWEAK-Fn14 inh: blocks TWEAK-Fn14 interaction in a reporter cell assay; TWEAK-stimulated Fn14 reporter cells, luciferase luminescence, 8 h; inhibition, % at 10 µM; AID 1159606; hit rate 2% among 360,000; in the data active = inhibition above about 50%
PAX8 inh HTS: PAX8 transcriptional activity inhibition. inhibition, % at 12.6 µM. hit rate 1.2% among 360,000. RMG-I TPO-luciferase reporter, SteadyGlo, 24 h;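 active = mean replicate inhibition at least 60% with every replicate also reaching 60%; inconclusive = only one of the two criteria is met; inactive = mean below 60% and not all replicates reaching 60%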;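 note: luciferase light reporting Pax8 driven TPO promoter activity; plate controls were median of neutral control wells for no effect and mitoxantrone controls for full effect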
An asterisk follows results filed as active. Hits are enriched below; roughly 2.8% of the tested compounds scored in any of these assays.

CN=c1scc(-c2cccs2)n1/N=C/c1ccc(O)c(O)c1O was read as LGR2 inh -23, TROY NFkB inh 89*, EWS-Fli inh 26, TWEAK-Fn14 inh 87* and PAX8 inh HTS 33.
For COc1ccc(Cc2c(-c3ccc(C)cc3)nc3c(C)cc(Br)cn23)c(C)c1 the results were LGR2 inh 2, TROY NFkB inh 7, EWS-Fli inh -9, TWEAK-Fn14 inh 8 and PAX8 inh HTS 22.
For COc1ccc2[nH]c(-c3cccc(F)c3)cc(=O)c2c1 the results were LGR2 inh -31, TROY NFkB inh -20, EWS-Fli inh 30, TWEAK-Fn14 inh -13 and PAX8 inh HTS -6.
Screening COc1cccc(S(=O)(=O)N2CCCCN3[C@H](CO)[C@H](c4ccc(C#CC(C)C)cc4)[C@@H]3C2)c1 returned LGR2 inh 15, EWS-Fli inh 4 and PAX8 inh HTS 71*.
For Cc1[nH]n(-c2ccccc2)c(=O)c1N=Nc1ccccc1O the results were LGR2 inh 4, TROY NFkB inh -28, EWS-Fli inh 13, TWEAK-Fn14 inh -2 and PAX8 inh HTS 66*.
C[C@H](CO)N1C[C@H](C)[C@@H](CN(C)C(=O)Nc2ccc(F)cc2)Oc2ccc(NS(=O)(=O)c3ccc(Cl)cc3)cc2C1=O was read as LGR2 inh 6, EWS-Fli inh -10 and PAX8 inh HTS -6.
Cc1ccc(-c2c[n+](CC(=O)c3ccc(Br)cc3)c3n2CCCCC3)cc1 was read as LGR2 inh 47, TROY NFkB inh 21, EWS-Fli inh 48, TWEAK-Fn14 inh 29 and PAX8 inh HTS 98*.
`O=C(Nc1nnc(-c2ccccc2)s1)c1cc(S(=O)(=O)N2CCOCC2)c(Cl)cc1Cl` gave TROY NFkB inh 61* and TWEAK-Fn14 inh -55.
Screening C[C@@H]1CN([C@H](C)CO)S(=O)(=O)c2ccc(-c3ccc(C#N)cc3)cc2O[C@@H]1CN(C)Cc1cccc(F)c1 returned LGR2 inh 1, EWS-Fli inh 24 and PAX8 inh HTS 86*.
Screening C[C@@H]1CCCCO[C@@H](CN(C)Cc2ccncc2)[C@H](C)CN([C@@H](C)CO)C(=O)c2cc(NS(=O)(=O)c3ccc(F)cc3)ccc2O1 returned LGR2 inh 8, EWS-Fli inh -3 and PAX8 inh HTS -6.
Screening COc1ccccc1-c1cn(CC[C@@H]2CC[C@@H](NC(=O)Cc3ccccn3)[C@@H](CO)O2)nn1 returned LGR2 inh 25, EWS-Fli inh -7 and PAX8 inh HTS 27.
Screening c1ccc(-c2nnc(NC3=NCCC3)o2)cc1 returned LGR2 inh 35, TROY NFkB inh 20, EWS-Fli inh 10, TWEAK-Fn14 inh 53* and PAX8 inh HTS -4.
Screening C[C@@H]1CCCCO[C@@H](CN(C)CC2CCCCC2)[C@H](C)CN([C@@H](C)CO)C(=O)c2cc(NC(=O)CCC(F)(F)F)ccc2O1 returned LGR2 inh -3, EWS-Fli inh 1 and PAX8 inh HTS -10.
`NS(=O)(=O)c1ccc(CCNC(=O)CNC(=O)c2ccccc2Br)cc1` gave LGR2 inh 0, TROY NFkB inh 1, EWS-Fli inh 7, TWEAK-Fn14 inh 51* and PAX8 inh HTS 10.
C[C@@H]1CN([C@@H](C)CO)S(=O)(=O)c2ccc(-c3ccc(C#N)cc3)cc2O[C@@H]1CN(C)Cc1cccc(F)c1 was read as LGR2 inh 1, EWS-Fli inh -11 and PAX8 inh HTS 63*.
COc1cccc(-c2ccc3c(c2)[C@@H]2[C@@H](CCN2S(=O)(=O)c2ccc(F)cc2)[C@H](CO)N3C)c1 was read as LGR2 inh -2, EWS-Fli inh 0 and PAX8 inh HTS inconclusive.
O=[N+]([O-])c1ccc(/C=C/c2ccc3ccccc3n2)cc1 was read as LGR2 inh 54*, TROY NFkB inh 55*, EWS-Fli inh 59*, TWEAK-Fn14 inh 60* and PAX8 inh HTS -19.
CC1=C(C(=O)OCc2ccc3c(c2)OCO3)C(c2ccc(O)c([N+](=O)[O-])c2)NC(=O)N1 (stereo unspecified) was read as LGR2 inh -2, TROY NFkB inh 44, EWS-Fli inh 1, TWEAK-Fn14 inh 71* and PAX8 inh HTS -15.
For COc1cccc(-c2ccc(C3[C@H]4CNC[C@@H]3N4Cc3cc(F)ccc3F)cc2)c1 (stereo partly specified) the results were LGR2 inh -2 and EWS-Fli inh 4.
Cc1ccc(OCC(=O)Nc2ccc(N3CCN(C(=O)c4ccco4)CC3)cc2)cc1C was read as LGR2 inh -5, TROY NFkB inh 41, EWS-Fli inh 2, TWEAK-Fn14 inh 34 and PAX8 inh HTS 12.
`Nc1ccc2oc(-c3cccc(Br)c3)nc2c1` gave TROY NFkB inh -26 and TWEAK-Fn14 inh -6.
For C[C@@H]1CN([C@@H](C)CO)C(=O)c2cc(NC(=O)NC3CCCCC3)ccc2O[C@H]1CN(C)S(=O)(=O)c1ccc(F)cc1 the results were LGR2 inh -11, EWS-Fli inh -1 and PAX8 inh HTS 3.
`Cc1noc(C)c1NC(=O)N(C)C[C@H]1OCCCC[C@@H](C)Oc2ccc(NS(=O)(=O)c3cn(C)cn3)cc2C(=O)N([C@@H](C)CO)C[C@H]1C` gave LGR2 inh 5, EWS-Fli inh -5 and PAX8 inh HTS -2.
For O=C(c1ccccc1F)N1CCCC(c2ccccc2)C1 (stereo unspecified) the results were TROY NFkB inh -2, EWS-Fli inh 8, TWEAK-Fn14 inh -25 and PAX8 inh HTS 67*.
Screening Cc1ccc(-c2nc(N)sc2C)cc1 returned LGR2 inh -20, TROY NFkB inh 88*, EWS-Fli inh -19, TWEAK-Fn14 inh -5 and PAX8 inh HTS -36.
CS(=O)(=O)Nc1ccc2c(c1)[C@@H]1C[C@H](CC(=O)NCc3ccc(Oc4ccccc4)cc3)O[C@@H](CO)[C@@H]1O2 was read as LGR2 inh 15, EWS-Fli inh 43 and PAX8 inh HTS 85*.
For c1ccc(CSc2nnc(Cc3ccccn3)o2)cc1 the results were TROY NFkB inh -47, TWEAK-Fn14 inh -27 and PAX8 inh HTS 65*.
`C[C@@H]1CCCCO[C@@H](CN(C)C(=O)Nc2ccc3c(c2)OCO3)[C@@H](C)CN([C@H](C)CO)C(=O)c2cc(NS(=O)(=O)c3ccc(F)cc3)ccc2O1` gave LGR2 inh 13, EWS-Fli inh -4 and PAX8 inh HTS -2.
`O=C(C[C@H]1CC[C@@H]2[C@H](COC[C@H](O)CN2C(=O)Nc2ccc(Cl)c(Cl)c2)O1)NCc1ccc(Cl)c(Cl)c1` gave LGR2 inh 24, EWS-Fli inh -4 and PAX8 inh HTS -20.
COC(=O)C[C@H]1CC[C@H]2[C@@H](COC[C@@H](O)CN2CCC(F)(F)F)O1 was read as LGR2 inh 4, EWS-Fli inh -7 and PAX8 inh HTS -11.
`CC(O)CC(=O)OC[C@]12CC[C@H]3[C@@](C)(CC[C@H]4C(C)(C)CCC[C@]34C)[C@@H]1CC(C1=CC(=O)OC1O)O2` (stereo partly specified) gave TROY NFkB inh 89*, EWS-Fli inh 59* and TWEAK-Fn14 inh 106*.
`CC(=O)Oc1cc2cccc(OC(C)=O)c(=O)c2c(OC(C)=O)c1OC(C)=O` gave TROY NFkB inh 34 and TWEAK-Fn14 inh 84*.
`O=C(C[C@H]1C[C@@H]2c3cc(NS(=O)(=O)c4ccc(F)cc4)ccc3O[C@@H]2[C@H](CO)O1)NCc1ccc(-c2ccccc2)cc1` gave LGR2 inh 8, EWS-Fli inh 4 and PAX8 inh HTS 65*.
O=C(/C=C/c1cccc(C(F)(F)F)c1)Nc1cccc(C(F)(F)F)c1 was read as LGR2 inh 11, TROY NFkB inh 51* and TWEAK-Fn14 inh 61*.
`C[C@@H]1CCCCO[C@@H](CN(C)S(=O)(=O)c2ccc(Cl)cc2)[C@H](C)CN([C@H](C)CO)C(=O)c2cc(NC(=O)Cc3ccccc3)ccc2O1` gave LGR2 inh 9, EWS-Fli inh 15 and PAX8 inh HTS 62*.

Screening data from PubChem.
